# Data published in PubChem BioAssay (Tox21).
# Values joined by “and” are separate entries in the source; they are usually repeats but may differ in a detail not shown here. Equal values may be shown once. Values without a mark were called inactive. Records with an inconclusive call do not appear. A call without a number means that no potency is given here. Active and inactive are the calls of the source. Unless noted, calls come from the whole dose curve; as a rule, active = well fitted curve in the direction sought with a large enough effect in the repeat runs; inconclusive = weak or mixed curves; inactive = no such curve, though single readings can be large; an effect the other way counts as inactive or inconclusive.
# Assays:
# [1] = qHTS assay for small molecule agonists of the p53 signaling pathway (AID 651631; calls by dose curve; note: nearly all actives have a fitted effect of over 15% in size; note: potency is the fitted concentration of half-maximal effect)
# In short: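 Readout was fluorescence from the LiveBLAzer FRET substrate, applied for 2 h at room temperature after 16 h compound exposure at 37 °C. Cells were the p53RE-bla HCT-116 line, with beta-lactamase driven by p53 response elements.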
# [2] = qHTS assay for small molecules that induce genotoxicity in human embryonic kidney cells expressing luciferase-tagged ATAD5 (AID 651632); note: nearly all actives have a fitted effect of over 15% in size; note: potency is the fitted concentration of half-maximal effect
# In short: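 Concentration-response screen for ATAD5 upregulation in HEK293T luciferase reporter cells; 16 hr treatment at 37C, then luminescence after 30 min with Amplite at room temperature.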
# [3] = qHTS assay for small molecule agonists of the p53 signaling pathway - cell viability (AID 651633; calls by dose curve; note: nearly all actives have a fitted effect of over 30% in size; note: potency is the fitted concentration of half-maximal effect)
# In short: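 p53RE-bla cells, seeded at 4,000 per well and rested 5 h at 37 C/5% CO2, received compounds in DMSO for 16 h at 37 C. CellTiter-Glo was then added, and luminescence was read after 30 min at room temperature to gauge cytotoxicity.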
# [4] = qHTS assay for small molecules that induce genotoxicity in human embryonic kidney cells expressing luciferase-tagged ATAD5 - cell viability (AID 651634; calls by dose curve; note: nearly all actives have a fitted effect of over 25% in size; note: potency is the fitted concentration of half-maximal effect)
# In short: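 15.5 hr compound or vehicle exposure of HEK293T cells expressing luciferase-tagged ATAD5 at 37C; live-cell protease activity is read by fluorescence after 30 min of CellTiter-Fluor.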
# [5] = qHTS assay for small molecule disruptors of the mitochondrial membrane potential - cell viability (AID 720634; calls by dose curve; note: nearly all actives have a fitted effect of over 20% in size; note: potency is the fitted concentration of half-maximal effect)
# In short: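 In this qHTS format, HepG2 cells plated overnight were pinned with compound, incubated 1 hr, and assayed for ATP luminescence with CellTiter-Glo after m-MPI dye addition.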
# [6] = qHTS assay to test for compound auto fluorescence at 590 nm (red) in HepG2 cells (AID 720674)
# In short: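 Intrinsic compound fluorescence in the red window (Ex/Em 540/590 nm) is measured in attached HepG2 cells exposed for 1 hr, DMSO vehicle as baseline, benchmarked to Rose Bengal sodium.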
# [7] = qHTS assay to test for compound auto fluorescence at 535 nm (green) in HepG2 cells (AID 720675)
# [8] = qHTS assay to test for compound auto fluorescence at 460 nm (blue) in HEK293 cells (AID 720678)
# In short: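 HEK293 cells (2,000 per well, medium with 10% dialyzed FBS) attached for 4-5 hr at 37C, then received compound and stood overnight at 37C, 5% CO2. Blue fluorescence was read at Ex/Em 405/460 nm and expressed relative to triamterene.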
# [9] = qHTS assay to test for compound auto fluorescence at 590 nm (red) in HEK293 cells (AID 720679)
# In short: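 HEK293 cells (2,000/well, medium with 10% dialyzed FBS) attached for 4-5 hr at 37C, received 23 nL compound and were incubated overnight at 37C, 5% CO2. Red fluorescence was then read at 540/590nm Ex/Em, referenced to Rose Bengal sodium.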
# [10] = qHTS assay to test for compound auto fluorescence at 535 nm (green) in HEK293 cells (AID 720680)
# [11] = qHTS assay to test for compound auto fluorescence at 460 nm (blue) in HEK293 cell free culture (AID 720681)
# In short: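 Test compounds were pinned into cell-free culture medium (DMEM with 10% FBS) and fluorescence was read directly at Ex/Em 405/460 nm. Signals were expressed as fluorescence equivalents of triamterene, with DMSO vehicle as control.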
# [12] = qHTS assay to test for compound auto fluorescence at 535 nm (green) in HEK293 cell free culture (AID 720682)
# In short: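 Compounds were pin-transferred into cell-free DMEM with 10% FBS, and green fluorescence was read at excitation 485 nm and emission 535 nm. Intensities were expressed as fluorescein-equivalent values.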
# [13] = qHTS assay to test for compound auto fluorescence at 590 nm (red) in HEK293 cell free culture (AID 720683)
# In short: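 Tox21 10K library compounds were pinned into cell-free DMEM with 10% FBS and fluorescence was read at excitation 540 nm. Activity is expressed as Rose Bengal sodium equivalency.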
# [14] = qHTS assay to test for compound auto fluorescence at 590 nm (red) in HepG2 cell free culture (AID 720684)
# In short: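 Ex 540 / Em 590 nm read of compound in cell-free MEM (10% FBS). Rose Bengal sodium reference.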
# [15] = qHTS assay to test for compound auto fluorescence at 460 nm (blue) in HepG2 cell free culture (AID 720685)
# In short: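 Cell-free plates of MEM plus 10% FBS received 23 nL compound or DMSO vehicle; blue-channel (405/460 nm) intensity scored against triamterene as reference fluorophore.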
# [16] = qHTS assay to test for compound auto fluorescence at 460 nm (blue) in HepG2 cells (AID 720687)
# In short: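 Cells (2,000/well in MEM with 10% FBS) attached overnight at 37 C, then were exposed to compound or DMSO for 1 hr at 37 C, 5% CO2. Fluorescence read at Ex/Em 405/460 nm, expressed as triamterene-equivalent signal.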
# [17] = molecular target: Glucocorticoid receptor (Homo sapiens) (UniProt P04150); assay: qHTS assay to identify small molecule agonists of the glucocorticoid receptor (GR) signaling pathway (AID 720691; active = well fitted activation curve with a large enough effect in the signal ratio in the repeat runs, not every such curve was filed as active; the % refers to the signal ratio; note: potency is the fitted concentration of half-maximal effect); details: GR-bla HeLa, beta-lactamase reporter ratio, 18 h; activation: at 62.4 µM (top of the series)
# In short: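 Measures GR pathway activation through a GRE-beta-lactamase reporter stably integrated in HeLa cells, with 18 h compound treatment at 37 C and fluorescence detection using a FRET substrate.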
# [18] = molecular target: Glucocorticoid receptor (Homo sapiens) (UniProt P04150); assay: qHTS assay to identify small molecule antagonists of the glucocorticoid receptor (GR) signaling pathway (AID 720692; active = well fitted inhibition curve with a large enough effect in the signal ratio in the repeat runs, not every such curve was filed as active; the % refers to the signal ratio)
# In short: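 Tox21 10K library screened in concentration-response for blockade of dexamethasone (5 nM final)-induced GRE-bla reporter activity in HeLa cells; 18 h treatment, fluorescence read.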
# [19] = qHTS assay to test for compound auto fluorescence at 535 nm (green) in HepG2 cell free culture (AID 720686)
# [20] = qHTS assay for small molecule disruptors of the mitochondrial membrane potential (AID 720635); note: potency is the fitted concentration of half-maximal effect
# In short: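 HepG2 cells (2,000/well) attached overnight at 37C, then took compound for 1 hr at 37C, 5% CO2. Mito-MPS dye was added for 30 min; fluorescence was read at 490/535 nm (monomers) and 540/590 nm (aggregates).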
# Sequence of Glucocorticoid receptor (Homo sapiens) (P04150 whole entry, looked up): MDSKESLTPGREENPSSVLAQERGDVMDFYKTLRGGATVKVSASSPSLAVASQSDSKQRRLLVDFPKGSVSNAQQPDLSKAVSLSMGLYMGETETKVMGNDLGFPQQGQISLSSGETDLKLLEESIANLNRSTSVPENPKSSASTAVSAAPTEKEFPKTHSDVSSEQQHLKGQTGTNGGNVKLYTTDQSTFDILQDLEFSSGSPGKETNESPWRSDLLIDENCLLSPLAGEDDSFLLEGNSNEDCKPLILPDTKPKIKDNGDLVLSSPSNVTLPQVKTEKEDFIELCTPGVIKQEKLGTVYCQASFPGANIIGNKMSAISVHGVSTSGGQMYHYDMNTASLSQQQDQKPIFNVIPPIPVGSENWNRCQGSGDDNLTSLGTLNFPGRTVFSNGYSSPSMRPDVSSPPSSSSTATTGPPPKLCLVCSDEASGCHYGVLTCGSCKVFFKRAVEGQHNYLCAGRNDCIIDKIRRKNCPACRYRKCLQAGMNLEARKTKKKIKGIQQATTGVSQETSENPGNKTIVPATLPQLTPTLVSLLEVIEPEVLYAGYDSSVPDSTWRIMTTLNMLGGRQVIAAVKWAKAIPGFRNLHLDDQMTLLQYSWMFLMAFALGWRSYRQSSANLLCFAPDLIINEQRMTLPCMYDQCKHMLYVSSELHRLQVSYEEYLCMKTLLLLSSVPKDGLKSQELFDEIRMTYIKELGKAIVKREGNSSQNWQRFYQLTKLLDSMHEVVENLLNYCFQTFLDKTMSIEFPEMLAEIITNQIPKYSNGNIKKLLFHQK
compound,measurement,setting,value
Cc1[nH]cnc1C[C@H]1CCc2c(C)c3ccccc3n2C1=O,Potency,[1],inactive
same,Potency,[2],inactive
same,Potency,[3],inactive
same,Potency,[4],inactive
same,Potency,[5],inactive
same,Potency,[6],inactive
same,Potency,[7],inactive
same,Potency,[8],inactive
same,Potency,[9],inactive
same,outcome,[10],inactive
same,Potency,[11],inactive
same,outcome,[12],inactive
same,Potency,[13],inactive
same,Potency,[14],inactive
same,Potency,[15],inactive
same,Potency,[16],inactive
same,Potency,[17],inactive
same,Potency,[18],inactive
C=C(C)C(=O)OCC[N+](C)(C)C,Potency,[1],inactive
same,Potency,[2],inactive
same,Potency,[3],inactive
same,Potency,[4],inactive
same,Potency,[5],inactive
same,Potency,[6],inactive
same,Potency,[8],inactive
same,Potency,[9],inactive
same,outcome,[10],inactive
same,Potency,[11],inactive
same,outcome,[12],inactive
same,Potency,[13],inactive
same,Potency,[14],inactive
same,Potency,[15],inactive
same,Potency,[19],inactive
same,Potency,[16],inactive
same,Potency,[17],inactive
same,Potency,[18],inactive
ON=C1CCCC1,Potency,[1],inactive
same,Potency,[2],inactive
same,Potency,[3],inactive
same,Potency,[4],inactive
same,Potency,[5],inactive
same,Potency,[20],inactive
same,Potency,[6],inactive
same,Potency,[7],inactive
same,Potency,[8],inactive
same,outcome,[10],inactive
same,Potency,[11],inactive
same,outcome,[12],inactive
same,Potency,[13],inactive
same,Potency,[14],inactive
same,Potency,[15],inactive
same,Potency,[16],inactive
same,Potency,[17],inactive
COc1ccc(-c2ccc3cc(C(=O)O)ccc3c2)cc1C12CC3CC(CC(C3)C1)C2,Potency,[1],2.37 µM (active)
same,Potency,[2],inactive
same,Potency,[3],3.76 µM (active)
same,Potency,[4],inactive
same,Potency,[6],inactive
same,Potency,[7],inactive
same,Potency,[8],inactive
same,Potency,[9],inactive
same,outcome,[10],inactive
same,Potency,[11],inactive
same,outcome,[12],inactive
same,Potency,[13],inactive
same,Potency,[14],inactive
same,Potency,[15],inactive
same,Potency,[19],inactive
same,Potency,[16],inactive
Clc1ccc2cc3ccccc3cc2c1,Potency,[1],54.4 µM (active)
same,Potency,[2],inactive
same,Potency,[3],inactive
same,Potency,[4],inactive
same,Potency,[5],inactive
same,Potency,[6],inactive
same,Potency,[7],inactive
same,Potency,[8],inactive
same,outcome,[10],inactive
same,Potency,[11],inactive
same,outcome,[12],inactive
same,Potency,[13],inactive
same,Potency,[14],inactive
same,Potency,[15],inactive
same,Potency,[19],inactive
C[C@@H]1C[C@H]2[C@@H]3CCC4=CC(=O)C=C[C@]4(C)[C@@]3(Cl)[C@@H](O)C[C@]2(C)[C@@]1(OC(=O)c1ccco1)C(=O)CCl,Potency,[1],inactive
same,Potency,[2],inactive
same,Potency,[3],inactive
same,Potency,[4],inactive
same,Potency,[5],inactive
same,Potency,[20],11.4 µM (active)
same,"fluorescence, relative to Rose Bengal",[6],-0.134% [at 18.6 µM]
same,"fluorescence, % of fluorescein control",[7],0.0009% [at 18.6 µM]
same,"fluorescence, % of triamterene",[8],0.0948% [at 18.6 µM]
same,"fluorescence, % of fluorescent control",[9],0.225% [at 18.6 µM]
same,"fluorescence, % of fluorescein",[10],-0.0241% [at 18.6 µM]
same,"fluorescence, % of fluorescent control",[11],0.0036% [at 18.6 µM]
same,activity change,[12],-0.0517% [at 18.6 µM]
same,"fluorescence, % of fluorescent control",[13],0.0049% [at 18.6 µM]
same,"fluorescence, % of Rose Bengal",[14],-0.333% [at 18.6 µM]
same,"fluorescence, % of fluorescent control",[15],-0.0123% [at 18.6 µM]
same,"fluorescence, % of fluorescent control",[16],-0.0042% [at 18.6 µM]
NNC(=O)c1cccc(C(=O)NN)c1,Potency,[1],inactive
same,Potency,[2],inactive
same,Potency,[3],inactive
same,Potency,[4],inactive
same,Potency,[5],inactive
same,Potency,[6],inactive
same,Potency,[7],inactive
same,Potency,[8],inactive
same,Potency,[9],inactive
same,outcome,[10],inactive
same,Potency,[11],inactive
same,outcome,[12],inactive
same,Potency,[13],inactive
same,Potency,[14],inactive
same,Potency,[15],inactive
same,Potency,[19],inactive
same,Potency,[16],inactive
same,Potency,[17],inactive
Cc1cccc(S(=O)(=O)O)c1C,Potency,[1],inactive
same,Potency,[2],inactive
same,Potency,[3],inactive
same,Potency,[4],inactive
same,Potency,[5],inactive
same,Potency,[6],inactive
same,Potency,[7],inactive
same,Potency,[8],inactive
same,Potency,[9],inactive
same,outcome,[10],inactive
same,Potency,[11],inactive
same,outcome,[12],inactive
same,Potency,[13],inactive
same,Potency,[14],inactive
same,Potency,[15],inactive
same,Potency,[19],inactive
same,Potency,[16],inactive
same,Potency,[17],inactive
same,Potency,[18],inactive
[O-][n+]1ccccc1SSc1cccc[n+]1[O-],Potency,[1],2.66 µM (active)
same,Potency,[2],2.66 µM (active)
same,Potency,[3],inactive
same,Potency,[4],7.5 µM (active)
same,Potency,[5],inactive
same,Potency,[20],0.668 µM (active)
same,Potency,[6],inactive
same,Potency,[7],inactive
same,Potency,[8],inactive
same,Potency,[9],inactive
same,outcome,[10],inactive
same,Potency,[11],inactive
same,outcome,[12],inactive
same,Potency,[13],inactive
same,Potency,[14],inactive
same,Potency,[15],inactive
same,Potency,[19],inactive
CO[Si](CCCNc1ccccc1)(OC)OC,Potency,[1],inactive
same,Potency,[2],inactive
same,Potency,[3],inactive
same,Potency,[4],inactive
same,Potency,[5],inactive
same,Potency,[20],inactive
same,Potency,[6],inactive
same,Potency,[7],inactive
same,Potency,[8],inactive
same,Potency,[9],inactive
same,outcome,[10],inactive
same,Potency,[11],inactive
same,outcome,[12],inactive
same,Potency,[13],inactive
same,Potency,[14],inactive
same,Potency,[15],inactive
same,Potency,[19],inactive
same,Potency,[17],inactive
same,Potency,[18],inactive
Oc1ccc(Cl)cc1Sc1cc(Cl)ccc1O,Potency,[1],29.8 µM (active)
same,Potency,[2],inactive
same,Potency,[3],26.6 µM (active) and 54.4 µM (active)
same,Potency,[4],19.3 µM (active)
same,Potency,[5],9.44 µM (active) and 13.7 µM (active)
same,Potency,[20],2.11 µM (active) and 1.53 µM (active)
same,Potency,[6],inactive
same,Potency,[7],inactive
same,Potency,[8],inactive
same,Potency,[9],inactive
same,outcome,[10],inactive
same,Potency,[11],inactive
same,outcome,[12],inactive
same,Potency,[13],inactive
same,Potency,[14],inactive
same,Potency,[15],inactive
same,Potency,[19],inactive
same,Potency,[16],inactive
Cc1cccc2c1cc1ccc3cccc4ccc2c1c34,Potency,[1],2.49 µM (active)
same,Potency,[2],inactive
same,Potency,[3],inactive
same,Potency,[4],inactive
same,Potency,[5],inactive
same,Potency,[6],inactive
same,Potency,[8],inactive
same,Potency,[9],inactive
same,outcome,[10],inactive
same,Potency,[11],inactive
same,outcome,[12],inactive
same,Potency,[13],inactive
same,Potency,[14],inactive
same,Potency,[15],inactive
same,Potency,[19],inactive
same,Potency,[16],inactive
same,Potency,[17],5.01 µM [fluorescent] (active)
